The panel holds about 83,000 compounds, 20% with a hit somewhere; the sample as a whole holds those more often.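 48-hour exposure, single concentration, 96-well plates; percent growth endpoint where 0 means no net growth. Active: below 10.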 Values without a mark were called inactive. The source made the active and inactive calls.
What was measured:
Assay in all cases: NCI-60 one-dose screen, 48 h (100 = growth as untreated, 0 = no growth, -100 = all killed)
Conditions in all cases: 10 µM unless noted
SR leukemia = test system: SR leukemia
RPMI-8226 leukemia = test system: RPMI-8226 leukemia
OVCAR-8 ovarian = test system: OVCAR-8 ovarian
OVCAR-5 ovarian = test system: OVCAR-5 ovarian
OVCAR-4 ovarian = test system: OVCAR-4 ovarian
SK-OV-3 ovarian = test system: SK-OV-3 ovarian
IGROV1 ovarian = test system: IGROV1 ovarian
OVCAR-3 ovarian = test system: OVCAR-3 ovarian
HS 578T breast = test system: HS 578T breast
NCI/ADR-RES ovarian = test system: NCI/ADR-RES ovarian
T-47D breast = test system: T-47D breast
BT-549 breast = test system: BT-549 breast
MDA-MB-435 melanoma = test system: MDA-MB-435 melanoma
SW-620 colon = test system: SW-620 colon
MCF7 breast = test system: MCF7 breast
HCT-116 colon = test system: HCT-116 colon
HCC-2998 colon = test system: HCC-2998 colon
KM12 colon = test system: KM12 colon

| Compound | growth (SR leukemia) | growth (RPMI-8226 leukemia) | growth (OVCAR-8 ovarian) | growth (OVCAR-5 ovarian) | growth (OVCAR-4 ovarian) | growth (SK-OV-3 ovarian) | growth (IGROV1 ovarian) | growth (OVCAR-3 ovarian) | growth (HS 578T breast) | growth (NCI/ADR-RES ovarian) | growth (T-47D breast) | growth (BT-549 breast) | growth (MDA-MB-435 melanoma) | growth (SW-620 colon) | growth (MCF7 breast) | growth (HCT-116 colon) | growth (HCC-2998 colon) | growth (KM12 colon) [%] |
| --- | --- | --- | --- | --- | --- | --- | --- | --- | --- | --- | --- | --- | --- | --- | --- | --- | --- | --- |
| Nc1n[nH]c2cccc(C#Cc3cccc(NC(=O)c4ccc(N5CCOCC5)c(C(F)(F)F)c4)c3)c12 | 12.6% | -0.476% (active) | 10.7% | 8.26% (active) | 25.6% | 2.24% (active) | -39.1% (active) | 34.9% | -11.4% (active) | 14.4% | -0.951% (active) | 14.2% | 19.2% | 21.5% | 25.6% | 2.84% (active) | 6.77% (active) | 21.4 |
| Cc1ccc(-c2nc(SCC(=O)c3ccc(C#N)cc3)[nH]c(=O)c2C#N)cc1 | -40.6% (active) | 123% | 96.3% | 94.8% | 94.5% | 82.4% | 99.9% | 97.9% | 113% | 101% | 100% | 101% | 106% | 112% | 96.5% | 88.9% | 107% | 93.6 |
| COc1ccc(-c2cc(-c3cccc(Cl)c3)c(C#N)c(=O)[nH]2)c(OC)c1 | 111% | 68.3% | 94.4% | 99.1% | 91.8% | 114% | 92.1% | 90.5% | 74.4% | 90.9% | 97.8% | 85.9% | 87.1% | 96.3% | 88.7% | 96.9% | 106% | 102 |
| C=C1C(=O)O[C@H]2[C@H]1CC/C(CNS(=O)(=O)c1ccc3ccccc3c1)=C\CC[C@@]1(C)O[C@@H]21 | -12.4% (active) | -4.34% (active) | -17.2% (active) | 14.9% | 24.2% | 84.6% | 37.1% | -39.6% (active) | 67% | 65.2% | -67.4% (active) | -9.57% (active) | 0.587% (active) | -29.8% (active) | -56.9% (active) | -87.2% (active) | -57.7% (active) | 64.8 |
| CCCn1nc(C(=O)N2CCCCC2)c2c1CCC(N1CCC(c3ccncc3)CC1)C2 (centres undefined) | 123% | 105% | 98.3% | 107% | 103% | 109% | 113% | 106% | 103% | 101% | 99.5% | 79.5% | 102% | 104% | 99.6% | 99.4% | 109% | 103 |
| COc1ccc(C(c2cc(OC)c(OC)c(OC)c2)n2ccnc2)cc1O (centres undefined) | 8.48% (active) | 18.9% | 10.3% | 71.1% | 73.6% | 21.8% | 36.4% | -9.52% (active) | 29.1% | 12.1% | 42.6% | -0.0718% (active) | -29.5% (active) | 28.6% | 18.4% | 6.88% (active) | 25% | 17 |
| Cc1ccc(S(=O)(=O)Nc2cc(Sc3ccccc3)c(O)c3ccccc23)cc1 | 20.8% | 28.8% | -0.704% (active) | 106% | -99.7% (active) | 115% | 85% | -5.01% (active) | 98.7% | 5.05% (active) | -1.22% (active) | 97.1% | -95.4% (active) | 108% | 64.1% | 58.9% | 106% | 86.4 |
| COc1ccc(-c2nn3c(-c4cc(F)c(Cl)cc4Cl)nnc3s2)cc1 | 13.1% | 29.9% | 67.5% | 59.5% | 80% | 61.1% | 40.6% | 27.8% | -20.6% (active) | 3.63% (active) | 50.3% | 54.3% | 3.5% (active) | 20.8% | 18.3% | 20.9% | 42.1% | 46.8 |

Source: PubChem BioAssay (NCI)
